PubChem BioAssay (NCI)
Where “and” joins values, the source holds several entries; their conditions need not be identical. Equal values may be shown once. This is part of a sample that, as a whole, favours compounds with a hit. Of some 83,000 tested, about 20% had one in any assay.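 The test compound was applied at a single concentration to cells in 96-well plates for 48 hours, and percent growth was recorded.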 Calls of active or inactive are those of the source.

What follows are compounds tested on PC-3 prostate (assay: NCI-60 one-dose screen, 48 h (100 = growth as untreated, 0 = no growth, -100 = all killed)). Conditions: 10 µM.
Description: Growth inhibition of the PC-3 human tumor cell line is measured as a screen for anti-cancer activity. Cells are grown in 96 well plates and exposed to the test compound for 48 hours. Compounds are tested at a single concentration, which is 10^-5 M for most compounds. The reported endpoint is percent growth (GI% or GIPRCNT), where numbers from 0 - 100% represent growth inhibition, and numbers from -100% - 0 represent cell death. For example, a value of 40 represents 60% growth inhibition. A value of 0 means no net growth occurred over the course of the experiment. A value of -40 indicates 40% of cells at the beginning of the experiment died by the end of the experiment. A value of -100 means all cells are dead at the end of the experiment.
NCI-60 Human Tumor Cell Lines Screen was performed using the standard one-dose NCI protocol, which is described in more detail at https://dtp.cancer.gov/discovery_development/nci-60/default.htm.
Compounds with GIPRCNT values below 10 were considered active. Activity score was based on GIPRCNT using the following formula: […]
Score is 0 for GIPRCNT values of 100 or above, 50 for GIPRCNT values of 0, and 100 for GIPRCNT values of -100.

| SMILES | growth |
| --- | --- |
| O=c1ccn2c(n1)OC1CC2OC1COC(c1ccccc1)(c1ccccc1)c1ccccc1 (stereo not given) | 84.1% (inactive) |

Same assay, conditions: 10 µM unless noted

| SMILES | growth |
| --- | --- |
| O=C(O)COc1ccccc1F | 82.6% (inactive) |
| N#CC(=S)Nc1ccc(Cl)c(Cl)c1 | 23.1% (inactive) |
| OCCSc1ccc(Cl)cc1 | 101% (inactive) and 81.5% (inactive) |
| Cc1c(O)nc(N)[nH]c1=O | 101% (inactive) |
| COCCNC(C)=O | 101% (inactive) |
| O=[N+]([O-])c1ccc(NC(c2ccccc2)c2ccc3cccnc3c2O)cc1 (stereo not given) | 30.3% (inactive) |
| C/C(=C\c1ccccc1)C(O)C(=O)c1nc2ccc([N+](=O)[O-])cc2[nH]c1=O (stereo not given) | 79.7% (inactive) |
| Nc1[nH][nH]c(=O)c1N=Nc1ccccc1 | 99% (inactive) and 101% (inactive) |
| COc1cc([C@@H]2c3cc4c(cc3[C@H](O)[C@H]3COC(=O)[C@@H]23)OCO4)cc(OC)c1OC | 26.9% (inactive) and 6.21% (active) |
| CS(=O)(=O)OCC1NC(=O)C(COS(C)(=O)=O)NC1=O (stereo not given) | 88.3% (inactive) and 82.6% (inactive) |
| COc1ccc(C(=O)C(O)c2ccc(OC)cc2)cc1 (stereo not given) | 93.9% (inactive) and 92.2% (inactive) |
| Cc1ccc([N+](=O)[O-])cc1Br | 94.8% (inactive) |
| CC(C)(C)OC(=O)NCCc1ccc(N)cc1 | 89.5% (inactive) |
| CC(C)(C(=O)c1cccnc1)c1cccnc1 | 89.5% (inactive) and 92.5% (inactive) |
| O=C(c1ccccc1)C1(Br)CCCCC1 | 99.2% (inactive) |
| NCCSSC/C=C\CSSCCN | 78.3% (inactive) |
| CC(=O)Oc1ccc(C2(c3ccc(OC(C)=O)cc3)C(=O)Nc3ccccc32)cc1 | 65.3% (inactive) and 52.3% (inactive) |
| O=S(=O)(O)c1ccc2cc(O)ccc2c1 | 94.7% (inactive) |
| CCOC(=O)C1=CC(=O)CC(C)(C)O1 | 88.7% (inactive) and 105% (inactive) |

| SMILES | growth |
| --- | --- |
| CC(O)CCNC(c1ccccc1)C(O)c1ccccc1 (stereo not given) | 94.8% (inactive) |
| CCN(CC)C(=S)SCCO | 103% (inactive) |
| O=C1C=CC(n2cc(F)c(=O)[nH]c2=O)O1 (stereo not given) | 92.9% (inactive) |
| CC1(CO)CCCC1NCCNC1CCCC1(C)CO (stereo not given) | 90.9% (inactive) and 95% (inactive) |
| C/C=C(/C(=O)NC(N)=O)C(C)C | 105% (inactive) |
| Oc1cccnc1CN1CCOCC1 | 93.9% (inactive) and 96.3% (inactive) |
| CN1C2C=CC(=O)C1C1C(=O)N(c3ccccc3)C(=O)C12 (stereo not given) | 54.8% (inactive) |
| NNC(=O)Nc1ccccc1 | 93.5% (inactive) |
| CCc1ccc(OC(=O)CCl)cc1 | 98.3% (inactive) |
| O=C1Cc2ccccc2C(=O)N1 | 95.2% (inactive) |
| Clc1ccc2c(c1)N(C1CCCN(Cc3ccccc3)C1)c1ccccc1S2 (stereo not given) | 45% (inactive) |
| COc1ccc2oc3cc(NCCN(C)C)ccc3c(=O)c2c1 | 83.6% (inactive) and 70.9% (inactive) |
| CCCC(=O)OCC(COC(=O)CCC)OC(=O)CCC | 85.4% (inactive) |
| CCCCOC1NC(=O)NC(=O)C1(F)C(=O)OCC (stereo not given) | 88.4% (inactive) and 85.6% (inactive) |
| O=C1c2cccnc2-c2ncccc21 | 96.4% [100 µM] (inactive) |
| S=c1ccc2ccccc2[nH]1 | 86.3% (inactive) and 96.4% (inactive) |
| O=[N+]([O-])c1ccc(NC2CCCCC2)nc1 | 105% (inactive) and 98% (inactive) |
| O=C(O)c1cc(=O)[nH]c(=O)[nH]1 | 91.4% (inactive) and 80.3% (inactive) |
| OCc1cccc(F)c1 | 91% (inactive) |

Same assay, conditions: 100 µM

| SMILES | growth |
| --- | --- |
| O=c1ccn2c(n1)OC1CC2OC1COC(c1ccccc1)(c1ccccc1)c1ccccc1 (stereo not given) | 63.1% (inactive) |
